# Assay results taken from ChEMBL document CHEMBL2218924, “A broad activity screen in support of a chemogenomic map for kinase signalling research and drug discovery” (Biochem J, 2013).
# How the values were obtained:
# [1] = target: T1, Mitogen-activated protein kinase kinase kinase 7 (Homo sapiens) (UniProt O43318); details: at 10 µM
# T1 sequence (whole entry): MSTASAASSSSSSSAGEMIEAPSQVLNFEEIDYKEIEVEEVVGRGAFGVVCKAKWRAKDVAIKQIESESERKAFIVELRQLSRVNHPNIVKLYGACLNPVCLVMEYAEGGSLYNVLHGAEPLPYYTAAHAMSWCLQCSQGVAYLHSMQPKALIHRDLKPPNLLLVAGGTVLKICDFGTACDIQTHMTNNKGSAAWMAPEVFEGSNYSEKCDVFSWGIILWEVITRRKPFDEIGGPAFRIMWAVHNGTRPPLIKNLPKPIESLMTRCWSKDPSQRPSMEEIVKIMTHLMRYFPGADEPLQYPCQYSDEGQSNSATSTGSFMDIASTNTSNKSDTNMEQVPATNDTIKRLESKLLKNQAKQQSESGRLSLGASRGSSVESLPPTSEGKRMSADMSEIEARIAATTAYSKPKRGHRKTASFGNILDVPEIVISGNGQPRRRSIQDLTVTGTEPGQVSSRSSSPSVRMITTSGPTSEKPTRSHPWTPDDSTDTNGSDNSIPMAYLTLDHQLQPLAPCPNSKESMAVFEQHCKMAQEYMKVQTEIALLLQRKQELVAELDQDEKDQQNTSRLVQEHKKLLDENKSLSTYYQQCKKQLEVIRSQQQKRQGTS
# [2] = target: T2, Serine/threonine-protein kinase TAO1 (Homo sapiens) (UniProt Q7L7X3); details: at 1 µM
# T2 sequence (whole entry): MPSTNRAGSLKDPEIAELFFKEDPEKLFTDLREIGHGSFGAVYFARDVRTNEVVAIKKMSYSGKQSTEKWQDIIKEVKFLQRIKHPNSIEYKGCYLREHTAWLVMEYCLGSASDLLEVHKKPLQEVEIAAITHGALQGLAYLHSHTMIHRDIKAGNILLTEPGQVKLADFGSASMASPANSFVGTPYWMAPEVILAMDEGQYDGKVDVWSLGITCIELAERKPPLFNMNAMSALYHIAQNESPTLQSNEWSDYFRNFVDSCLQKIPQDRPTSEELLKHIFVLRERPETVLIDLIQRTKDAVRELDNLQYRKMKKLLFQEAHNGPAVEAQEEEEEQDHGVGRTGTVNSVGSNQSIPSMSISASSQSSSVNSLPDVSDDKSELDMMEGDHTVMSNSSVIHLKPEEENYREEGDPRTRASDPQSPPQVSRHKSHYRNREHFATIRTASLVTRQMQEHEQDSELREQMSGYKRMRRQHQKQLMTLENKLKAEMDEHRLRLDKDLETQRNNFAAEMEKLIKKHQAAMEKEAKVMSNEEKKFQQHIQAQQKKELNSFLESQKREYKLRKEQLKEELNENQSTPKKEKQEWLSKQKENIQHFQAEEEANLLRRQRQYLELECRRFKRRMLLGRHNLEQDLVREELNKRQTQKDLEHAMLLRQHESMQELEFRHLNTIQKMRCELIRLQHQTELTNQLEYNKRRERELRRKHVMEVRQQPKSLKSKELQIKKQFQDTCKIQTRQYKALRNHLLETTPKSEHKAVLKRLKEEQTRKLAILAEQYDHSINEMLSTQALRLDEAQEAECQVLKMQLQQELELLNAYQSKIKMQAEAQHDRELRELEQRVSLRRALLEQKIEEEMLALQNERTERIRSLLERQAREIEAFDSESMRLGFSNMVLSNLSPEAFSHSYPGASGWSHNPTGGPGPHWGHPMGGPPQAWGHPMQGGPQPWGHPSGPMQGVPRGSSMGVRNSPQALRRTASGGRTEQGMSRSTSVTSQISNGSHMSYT
# [3] = target: T2, Serine/threonine-protein kinase TAO1 (Homo sapiens); details: at 10 µM
# [4] = target: T3, Serine/threonine-protein kinase TBK1 (Homo sapiens) (UniProt Q9UHD2); details: at 1 µM
# T3 sequence (whole entry): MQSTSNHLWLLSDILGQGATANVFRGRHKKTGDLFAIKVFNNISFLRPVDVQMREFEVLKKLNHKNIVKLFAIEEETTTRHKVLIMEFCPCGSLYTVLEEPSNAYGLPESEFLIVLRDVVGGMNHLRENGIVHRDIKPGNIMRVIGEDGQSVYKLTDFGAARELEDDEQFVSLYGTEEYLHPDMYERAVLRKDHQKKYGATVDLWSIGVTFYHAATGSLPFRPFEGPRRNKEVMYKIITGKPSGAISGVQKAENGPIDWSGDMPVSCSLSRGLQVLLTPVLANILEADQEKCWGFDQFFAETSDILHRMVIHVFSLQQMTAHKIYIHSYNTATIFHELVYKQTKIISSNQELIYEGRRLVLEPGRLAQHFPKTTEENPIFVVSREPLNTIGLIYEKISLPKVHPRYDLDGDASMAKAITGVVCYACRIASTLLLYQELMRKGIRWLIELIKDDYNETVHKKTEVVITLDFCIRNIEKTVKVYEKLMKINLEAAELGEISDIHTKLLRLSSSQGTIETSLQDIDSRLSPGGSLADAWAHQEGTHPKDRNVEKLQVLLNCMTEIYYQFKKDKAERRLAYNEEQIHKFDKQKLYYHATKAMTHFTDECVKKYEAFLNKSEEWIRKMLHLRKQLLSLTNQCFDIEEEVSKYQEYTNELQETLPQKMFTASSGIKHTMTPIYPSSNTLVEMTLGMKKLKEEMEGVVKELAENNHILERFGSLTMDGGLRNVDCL
# [5] = target: T3, Serine/threonine-protein kinase TBK1 (Homo sapiens); details: at 10 µM
smiles,measurement,setting,value
CCN1/C(=C/C(C)=O)Sc2ccc(OC)cc21,residual activity,[1],80%
same,residual activity,[2],75%
same,residual activity,[3],46%
same,residual activity,[4],70%
same,residual activity,[5],51%
